Drawing on PubChem BioAssay (EPA / NIEHS), this text covers outcome and AC50 for 39 compounds.

Values joined by “and” are separate entries in the source; they are usually repeats but may differ in a detail not shown here. Identical values can stand only once. The source holds several records for some structures; these can differ, active in one and inactive in another. Active and inactive are the calls of the source. How the source made its calls: active means hit-call score of the fitted dose curve at least 0.9, where 1 is the maximum; inactive means score below 0.9.

Read-out in the assay: Intercellular Adhesion Molecule 1 (ICAM1), ICAM1 (gene 3383)
As to the kind of experiment: BSK_BE3C_ICAM1: BioMAP Diversity Plus: BE3C Assay for Intercellular Adhesion Molecule 1 (ICAM1) Biomarker Activity (AID 2284278). Conditions: primary human bronchial epithelial cells. How it is done: BSK_BE3C is a cell-based, multiplexed-readout assay that uses bronchial epithelial cell, a human lung primary cell, with measurements taken at 24 hours after chemical dosing in a 96-well plate.BSK_BE3C_ICAM1 is an assay component measured in the BSK_BE3C assay. It measures ICAM-1 antibody related to regulation of gene expression using ELISA technology.Data from the assay component BSK_BE3C_ICAM1 was analyzed at the endpoint, BSK_BE3C_ICAM1, in the positive analysis fitting direction relative to DMSO as the negative control and baseline of activity. Using a type of binding reporter, gain or loss-of-signal activity can be used to understand protein changes. To generalize the intended target to other relatable targets, this assay endpoint is annotated to the 'cell adhesion molecules' intended target family, where the subfamily is 'Immunoglobulin CAM'.
The levels of cell surface (or secreted, indicated by the prefix "s") biomarker endpoints were measured by ELISA. Overt cytotoxicity to cells in confluent adherent cultures (all systems other than the BT system) was assessed by measuring total protein levels using sulforhodamine B (SRB) staining in parallel cultures at the time of biomarker measurements, indicated as SRB endpoints. For proliferation assays for adherent cell types, individual cell types are cultured at sub-confluence and relative cell numbers quantified by SRB staining at time points optimized for each system (48 h: 3C and CASM3C systems; 72 h: BT and HDF3CGF systems; 96 h: SAg system). SRB was performed by staining cells with 0.1% SRB after fixation with 10% TCA and reading wells at 560 nm.Viability and proliferation of PBMC (T cells) was quantified by Alamar Blue reduction for the SAg and BT systems. For PBMC viability (referred to as PBMC Cytotoxicity within the assay endpoint names), cells were plated (75,000/well in a 96-well plate) and then chemical samples added for 1 h before addition of activators, SEB and TSST-1 (20 ng/mL final concentration each). Cells were incubated for 90 h. Then, Alamar Blue (20 uL/well) (Invitrogen, Cat DAL1100) was added for 6 h, and the plates were read with a fluorescence microplate reader at 546/580 nm (excitation/emission). For PBMC proliferation, cells were plated and activated as above but incubated for only 16 h prior to addition of Alamar Blue. Plates were read after 6 h.
For `O=S(=O)(OCC(F)(F)F)C(F)(F)C(F)(F)C(F)(F)C(F)(F)F`, the result was inactive.

`O=C(F)C1(F)C(F)(F)C(F)(F)C(F)(F)C(F)(F)C1(F)F`: the result was inactive.

In the case of `O=C(O)C(F)(F)OC(F)(F)C(F)(F)OC(F)(F)C(F)(F)OC(F)(F)F`, the result was inactive.

With `OCC(F)(F)C(F)(F)C(F)(F)C(F)(F)C(F)(F)C(F)(F)CO`, the outcome was inactive.

Turning to `O=C(O)C(F)(F)C(F)(F)C(F)(F)OC(F)(C(F)(F)F)C(F)(F)F`, the outcome was inactive.

On to `OCC(F)(F)C(F)(F)C(F)(F)CO`, for which the outcome was inactive.

On to `OC(O)C(F)(F)C(F)(F)F`, for which the outcome was inactive.

As for `NC(=O)C(F)(F)C(F)(F)C(F)(F)C(F)(F)C(F)(F)C(F)(F)C(F)(F)F`, the result was inactive.

As to `O=C(O)C(F)(F)C(F)(F)C(F)(F)C(F)(F)C(F)(F)C(F)(F)C(F)F`, the outcome was inactive.

With `O=S(=O)(Cl)C(F)(F)C(F)(F)C(F)(F)C(F)(F)C(F)(F)C(F)(F)C(F)(F)C(F)(F)F`, the AC50 is 54.9 µM (active) and 54.8 µM (active).

Consider `FC(F)(F)C(F)(F)C(F)(F)C(F)(F)C(F)(F)C(F)(F)CC[Si](Cl)(Cl)Cl`, for which the result was inactive.

As to `NC(O)(C(F)(F)F)C(F)(F)F`, the outcome was inactive.

Consider `C=C(C)C(=O)OCC(F)(F)C(F)(F)C(F)(F)C(F)F`, for which the result was inactive.

With `O=C(Cl)C(F)(F)C(F)(F)C(F)(F)C(F)(F)C(F)(F)C(F)(F)F`, the outcome was inactive.

On to `FC(F)(F)C(F)(F)C(F)(F)CC1CO1` (stereo not given), for which the result was inactive.

For `OCCCCC(F)(F)C(F)(F)C(F)(F)C(F)(F)F`, the result was inactive.

As to `NC(=O)C(F)(F)C(F)(F)C(F)(F)F`, the outcome was inactive.

Take `NC(=O)C(F)(F)C(F)(F)C(F)(F)C(F)(F)C(N)=O`: the outcome was inactive.

`NC(=O)C(F)(F)C(F)(F)C(F)(F)C(F)F`: the result was inactive.

Take `C[Si](Cl)(Cl)CCC(F)(F)C(F)(F)C(F)(F)C(F)(F)C(F)(F)C(F)(F)F`: the result was inactive.

Consider `FC(F)(F)C(F)(F)C(F)(F)C(F)(F)C(F)(F)C(F)(F)C(F)(F)CCI`, for which the outcome was inactive.

Take `CCOC(=O)CC(=O)C(F)(F)C(F)(F)F`: the outcome was inactive.

Regarding `CNS(=O)(=O)C(F)(F)C(F)(F)C(F)(F)C(F)(F)C(F)(F)C(F)(F)C(F)(F)C(F)(F)F`, the outcome was inactive.

Regarding `C=CC(=O)OCCC(F)(F)C(F)(F)C(F)(F)C(F)(F)F`, the result was inactive.

In the case of `C=CC(=O)OCC(F)(F)C(F)(F)C(F)(F)C(F)(F)C(F)(F)C(F)(F)C(F)(F)C(F)F`, the result was inactive.

`C=CC(=O)OCC(F)(F)C(F)(F)C(F)(F)COC(=O)C=C`: the AC50 was 38.5 µM (active) and 35.5 µM (active).

As for `O=S(=O)(O)CCC(F)(F)C(F)(F)C(F)(F)C(F)(F)F`, the result was inactive.

Take `CCN(CCO)S(=O)(=O)C(F)(F)C(F)(F)C(F)(F)C(F)(F)C(F)(F)C(F)(F)C(F)(F)C(F)(F)F`: the result was inactive and the AC50 is 51.6 µM (active).

Take `CCN=C1C=CC(=C(c2ccc(N(CC)CC)cc2)c2ccc(N(CC)CC)cc2)c2ccccc21`: the AC50 was 3.19 µM (active) and 2.57 µM (active).

For the compound `COC(F)(C(F)F)C(F)(F)F` (stereo not given), the result was inactive.

Consider `O=C(Cl)C(F)(F)C(F)(F)C(F)(F)C(F)(F)C(F)(F)C(F)(F)C(F)(F)F`, for which the result was inactive.

Turning to `NS(=O)(=O)C(F)(F)C(F)(F)C(F)(F)C(F)(F)C(F)(F)C(F)(F)F`, the outcome was inactive.

As to `NCC(F)(F)C(F)(F)C(F)(F)C(F)(F)C(F)(F)C(F)(F)F`, the result was inactive.

As for `OCC(O)CC(F)(F)C(F)(F)C(F)(F)C(F)(F)C(F)(F)C(F)(F)C(F)(F)C(F)(F)F` (stereo not given), the outcome was inactive.

As to `OCC(O)CC(F)(F)C(F)(F)C(F)(F)C(F)(F)F` (stereo not given), the result was inactive.

Regarding `NCC(F)(F)C(F)(F)C(F)(F)C(F)(F)C(F)(F)C(F)(F)C(F)(F)C(F)(F)F`, the outcome was inactive.

Consider `O=C(O)CCC(F)(F)C(F)(F)C(F)(F)C(F)(F)C(F)(F)C(F)(F)C(F)(F)F`, for which the result was inactive.

Take `O=S(=O)(O)CCC(F)(F)C(F)(F)C(F)(F)C(F)(F)C(F)(F)C(F)(F)C(F)(F)C(F)(F)F`: the outcome was inactive.

Regarding `O=C(O)C(F)(F)C(F)(F)C(F)(F)OC(F)(F)F`, the outcome was inactive.

The term AC50 denotes the midpoint of the concentration-response curve, whichever way the signal moves.
